Compound activity as filed in PubChem BioAssay.
KB-V1 MDR tox: qHTS assay for MDR1-selective chemotherapeutics: Primary screen using the drug-selected MDR subline cells KB-V1 | KB-V1 MDR cells viability, CellTiter-Glo, 72 h | Potency, µM (highest dose often 46.1 µM), actives largely listed as cytotoxic | 400,000 tested, 3.4% active | AID 1347076, 2019; further: nearly all actives have a fitted effect of over 60% in size
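Drug-selected KB-V1 cells, grown in DMEM lacking phenol red with 10% FBS, receive compound titrations; after three days at 37 degrees C, surviving cell ATP is quantified by CellTiter-Glo luminescence and responses normalized and curve-fitted.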
KB-3-1 cytotox: qHTS assay for MDR1-selective chemotherapeutics: Primary screen using the parental adenocarcinoma cell KB-3-1. KB-3-1 viability, CellTiter-Glo ATP luminescence, 72 h. Potency, µM (doses to about 46.1 µM), usual class: cytotoxic. 400,000 tested, 1.4% active. AID 1347075, 2019; further: nearly all actives have a fitted effect of over 60% in size
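72 h, 37 °C compound treatment of KB-3-1 parental cells; CellTiter-Glo added, 10 min, luminescence read. Data corrected against DMSO-only plates and normalized before curve fitting.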
PI4K2A block: qHTS for small molecular inhibitors of PI4K2A; AID 1346378, 2018; purified PI4K2A, ADP-Glo luminescence, 1 h; hits give low values; activity change, negative = inhibition, % at 76.9 µM; 420,000 tested, 0.13% active; in the data active means activity change below about -50%; inconclusive means mostly about -30% to -49%
Target sequence (Q9BTU6 whole entry, looked up): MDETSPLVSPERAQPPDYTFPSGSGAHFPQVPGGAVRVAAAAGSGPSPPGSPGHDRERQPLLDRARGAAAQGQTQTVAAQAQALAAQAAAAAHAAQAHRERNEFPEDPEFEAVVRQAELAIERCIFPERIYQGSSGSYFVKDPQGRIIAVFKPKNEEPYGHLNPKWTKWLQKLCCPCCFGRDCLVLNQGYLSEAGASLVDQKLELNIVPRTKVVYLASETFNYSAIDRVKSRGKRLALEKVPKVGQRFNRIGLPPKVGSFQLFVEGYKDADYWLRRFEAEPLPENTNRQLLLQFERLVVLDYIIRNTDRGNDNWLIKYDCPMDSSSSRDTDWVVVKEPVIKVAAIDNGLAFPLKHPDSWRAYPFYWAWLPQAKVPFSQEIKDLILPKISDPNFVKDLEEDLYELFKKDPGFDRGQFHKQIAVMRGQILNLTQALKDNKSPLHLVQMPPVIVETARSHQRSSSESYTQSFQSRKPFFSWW
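PI4K2A activity was measured by ADP-Glo luminescence: enzyme (4 ug/mL stock) and phosphatidylinositol (1.2 mM stock) in Tris pH 7.5/MgCl2/EGTA/Triton X-100 buffer were reacted with ATP (300 microM stock) for one hour at ambient temperature.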
A549 viability: Nrf2 qHTS screen for inhibitors: counterscreen for cytotoxicity; A549 ARE-Fluc cells, CellTiter-Fluor viability, 18-24 h; Potency, µM (top dose mostly 46 µM), most hits filed as inhibitors; 390,000 tested, 0.16% active; AID 504648, 2011
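A549 ARE-Fluc cells in 5% FBS OPTI-MEM, 5000 cells/well, rested 2 h then exposed to compounds in concentration-response for 18-24 h at 37 °C. Viability by CellTiter-Fluor fluorescence (Ex 405/Em 525) after 30 min; luciferase luminescence (BugLite, 15 min, RT) read afterwards.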
Nrf2 inh: Nrf2 qHTS screen for inhibitors; A549 ARE-Fluc reporter, luciferase luminescence, 18-24 h; Potency, µM (highest dose often 46 µM), actives largely listed as inhibitors; 360,000 tested, 2.1% active; further: nearly all actives have a fitted effect of over 60% in size
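Quantitative HTS in A549 cells stably bearing an antioxidant response element-firefly luciferase construct. Inhibition of Nrf2-driven transcription was scored by luminescence after 18-24 h of compound exposure at 37 °C.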
Giardia kill: Small Molecules that selectively kill Giardia lamblia: qHTS. Giardia lamblia trophozoite viability. activity change, % at 7.66 µM, hits read low. 340,000 tested, 0.15% active. AID 540267, 2011; in the data active means activity change below about -80%; inconclusive means between about -30% and that limit;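 further: parasites exposed to compound for two days anaerobically before the ATP read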
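ATP-content bioluminescence gauges trophozoite survival. Cells (100/well) receive compound and incubate anaerobically for 48 hrs at 37 deg C; detection reagent follows for 15-30 min at room temperature.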
A number is an active result; 0 = inactive; ? = inconclusive; - = no result given; ! = not active in a repeat; [ ] = remark or other dose. Rows were chosen to be rich in hits. Some 5.7% of all compounds tested hit in one or more screens of this group. Unless noted, the call rests on the fitted dose curve; in most records, active means well fitted curve in the direction sought with a large enough effect; inconclusive means small, poorly fitted or top-dose-only effect, or another doubt; inactive means no such curve, though single readings can be large; an effect the other way counts as inactive or inconclusive.

SMILES | KB-V1 MDR tox | KB-3-1 cytotox | PI4K2A block | A549 viability | Nrf2 inh | Giardia kill
Cc1cc(Br)ccc1NC(=O)c1ccccc1-c1ccccc1 | 13µM | 0 | 0 | 0 | 0 | 0
Cc1ccccc1CNC(=O)c1ccc2nc(SCc3ccc(F)cc3)n(C)c2c1 | 0 | 0 | 0 | 0 | ? | -
Cc1c(NC(=S)/C=C2\N(C)c3ccccc3C2(C)C)c(=O)n(-c2ccccc2)n1C | 23µM | 0 | 0 | 0 | 0 | 0
CCN(CC)S(=O)(=O)c1ccc(N2CCCC2)c(NC(=O)c2c(-c3ccccc3)noc2C)c1 | 0 | 0 | 0 | 0 | 0 | 0
CCOC(=O)c1c(NC(=O)CSc2nnc(C)s2)sc2c1CCC(C)C2 (stereo not given) | 10µM | 0 | 0 | 0 | - | 0
COc1ccc(NC(=O)c2ccc(-c3csc(C)n3)cc2)cc1 | 0 | ? | 0 | 0 | 21µM | 0
Cc1cccc(NC(=O)Cn2c(=O)n(CCc3ccccc3)c(=O)c3sc4ccccc4c32)c1 | - | - | 0 | 0 | ? | -
Cn1c(NCCCN2CCOCC2)nc2c1c(=O)n(Cc1ccc(Cl)cc1)c(=O)n2C | 18µM | 0 | 0 | 0 | - | 0
Cc1ccc2nc(NC(=O)c3ccccc3F)sc2c1 | ? | 0 | 0 | 0 | ? | 0
CC(C)CN1CCC(=O)N([C@H](CSc2ccccc2)Cc2ccccc2)CC1 | 13µM! | ? | 0 | 0 | 0 | 0
CCC1CCCCN1CCCNC(=O)c1[nH]c2ccccc2c1Sc1ccc(Cl)cc1 (stereo not given) | 0 | 0 | 0 | 0 | 0 | -
CCOc1cc(C(=S)N2CCOCC2)ccc1OS(=O)(=O)c1ccc(OC)cc1 | 0 | 0 | 0 | 0 | ? | 0
CN(C(=O)[C@@H](C1CC1)[C@@H](O)c1ccc2ccccc2c1)c1ccccc1 | - | - | 0 | - | - | -
COc1ccc(C2=NN(C(=O)/C=C/c3ccccc3)C(c3ccccc3)C2)c(OC(C)=O)c1 (stereo not given) | 2.9µM | ? | 0 | 0 | ? | 0
CC1CCc2onc(C(=O)N3CCN(c4cccc(C(F)(F)F)c4)CC3)c2C1 (stereo not given) | - | - | 0 | 0 | 20.6µM | -
c1ccc2c(c1)ncn2-c1ncnc2sc3c(c12)CCCC3 | 0 | 0 | 0 | 0 | 0 | 0
CN1CCN(c2ccc([N+](=O)[O-])c(-n3nc(-c4ccccc4)c4ccccc4c3=O)c2)CC1 | 13µM | ? | 0 | ? | 0 | 0
COc1ccc(CN2CCC(CNC(=O)Nc3ccc(C)c(F)c3)CC2)cc1 | - | - | 0 | - | - | -
CCC(C)NS(=O)(=O)c1ccc(S(=O)(=O)N(CC(=O)Nc2ccccc2)Cc2ccco2)cc1 (stereo not given) | 0 | 0 | 0 | 0 | 13µM | 0
COC(=O)C1=CN(c2ccc(F)cc2)C(N)=C(C#N)C1c1ccc(-c2ccccc2)cc1 (stereo not given) | 16µM | ? | 0 | - | - | -
COc1cc(/C=C/c2nc3ccccc3nc2/C=C/c2cc(OC)c(OC)c(OC)c2)cc(OC)c1OC | 0 | ? | - | - | - | -
COC(=O)c1ccc(Oc2cc(C)nc(SC)n2)cc1 | 4.6µM | 5.8µM | 0 | 0 | 0 | 0
Cc1ccc(-c2nn(CC(=O)NCc3cc(-c4nn(C)c(=O)c5ccccc45)ccc3C)c(=O)c3ccccc23)cc1 | 7.3µM | 23µM | 0 | 0 | ? | 0
C[C@H]1[C@@H](NC(=O)c2cccc(N(C)C)c2)CC[C@@]23CCCN2C(=O)CCC[C@@H]13 | - | - | 0 | - | - | -
Cn1c(-c2ccc(Cl)cc2)ccc(C#N)c1=O | 5.8µM | ? | 0 | 0 | 0 | 0
SMILES | KB-V1 MDR tox | KB-3-1 cytotox | PI4K2A block | A549 viability | Nrf2 inh | Giardia kill
COc1ccccc1C(=O)N1CCN(c2cccc(C(F)(F)F)c2)CC1 | 2.91µM | 5.17µM | 0 | 0 | 0 | 0
Nc1nc(NCc2ccccc2)nc(NCc2ccccc2)c1[N+](=O)[O-] | 16.4µM | 0 | 0 | 0 | 0 | 0
CC(=O)c1c(C)[nH]c(C(=O)COC(=O)CCCOc2ccccc2)c1C | 0 | 0 | 0 | 0 | 0 | 0
COc1cc(C2c3cc4c(cc3OC(Nc3ccc(C(=O)O)cc3)C2C)OCO4)cc(OC)c1OC (stereo not given) | 0 | 0.18µM | 0 | 0 | 0 | 0
COc1cc(/C=C2/SC(=Nc3ccc(O)cc3)NC2=O)ccc1O | ? | 9.2µM | 0 | 0 | ? | 0
Cc1ccc(-c2cc3nc(-c4ccccc4)cc(N)n3n2)cc1 | 0 | 0 | 0 | 0 | 0 | 0
CCOC(=O)Cc1ccc(NC(=O)N(Cc2ccc(OC)cc2)C2CCN(C(C)=O)CC2)cc1 | 0 | 0 | 0 | 0 | 0 | -
CCOC(=O)c1cnc(SCc2ccccc2)nc1N | ? | 0 | 0 | 0 | ? | 0
Cn1c(=O)c2c(-c3ccccc3Cl)n(-c3cc(Cl)ccc3O)cc2n(C)c1=O | 0 | 0 | 0 | 0 | 0 | -
Cc1ccc2[nH]cc(C(O)c3c[nH]c4ccc(C)cc34)c2c1 | 0 | 0 | - | - | - | -
CCn1c(C)c(C2=CCN(S(=O)(=O)c3ccc(C)cc3)CC2)c2ccccc21 | 16µM | ? | 0 | 0 | ? | 0
Oc1ccc(Cl)cc1-c1cc(-c2ccccc2Cl)[nH]n1 | ? | ? | 0 | 0 | 0 | 0
Cc1ccc(S(=O)(=O)N(C)C)cc1NC(=O)CSc1nc2ccccc2[nH]1 | 15µM | 0 | 0 | 0 | 0 | 0
Cc1ccc2c(c1)N(C(=O)c1ccco1)C(C)(C)c1ssc(=S)c1-2 | 9.2µM | 0 | 0 | 0 | - | 0
COc1ccc(OCCCCn2c(C3CC(=O)N(c4cccc(Cl)c4)C3)nc3ccccc32)cc1 (stereo not given) | 0 | 0 | 0 | 0 | ? | -
CC1Cc2ccccc2N1C(=O)CN1CCC(n2nnc3cc(C(F)(F)F)ccc32)CC1 (stereo not given) | 0 | ? | 0 | ? | 16µM | 0
COC(C(=O)C(O)C(C)O)C1Cc2cc3cc(OC4CC(OC5CC(O)C(O)C(C)O5)C(O)C(C)O4)c(C)c(O)c3c(O)c2C(=O)C1OC1CC(OC2CC(OC3CC(C)(O)C(O)C(C)O3)C(O)C(C)O2)C(O)C(C)O1 (stereo not given) | 0 | 0.0052µM | - | - | - | -
COc1ccc(C(C(=O)N(C)C2CCCC2)N(Cc2ccc(F)cc2)C(=O)c2csc(N3CCOCC3)n2)cc1OC (stereo not given) | - | - | 0 | - | - | -
COc1ccccc1N1CCN(C(=O)c2ccc(Nc3nc4ccccc4n4nnnc34)cc2)CC1 | 0 | 0 | 0 | 0 | 0 | -
C=C1C2=C(C(=O)N1OC)[C@@H](O)[C@@](C)(O)[C@@H](CCCCC)O2 | 0 | 18µM | 0 | - | - | -
O=C(COc1ccc2ccccc2c1)Nc1ccc(O)c(-c2nc3ccccc3o2)c1 | ? | 0 | - | - | - | -
CCCCCn1c(=O)[nH]c2cc(C(=O)N3CCN(Cc4ccc5c(c4)OCO5)CC3)ccc2c1=O | 0 | 0 | 0 | ? | 0.82µM | 0
Nc1ncnc2c1nc(Sc1ccc(Cl)cc1)n2[C@H]1OC2COP(=O)(O)O[C@@H]2C1O (stereo not given in full) | - | - | 0 | - | - | -
CCCOc1ccc2ccccc2c1/C=N/n1c(C)nnc1-n1nc(C)cc1C | 5.8µM | 5.2µM | 0 | 0 | ? | 0
